Experimental data published in PubChem BioAssay (NCI).
About 79,000 compounds went through this panel and 15% of them were active in at least one assay; those are over-represented in the sample as a whole. Cut-off read from the data, not from the text of the source: active = growth inhibition above about 70%; inactive = the rest.

Legend:
[1] = NCI Yeast Anticancer Drug Screen. Data for the rad50 strain (AID 155);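 note: 0% = growth of vehicle-only cultures of the same strain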; details: S. cerevisiae rad50 strain growth inhibition; at 50.0 µM; active compounds read high
Method in brief: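 Inhibition values express reduced yeast growth in compound-treated cultures relative to vehicle-treated controls.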

[2] = NCI Yeast Anticancer Drug Screen. Data for the mec2-1 strain (AID 157); details: S. cerevisiae mec2-1 strain, at 50.0 µM, active compounds read high
Method in brief: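 Each compound was tested on mec2-1 yeast, a strain altered in DNA damage repair or cell cycle control. Growth inhibition is reported relative to vehicle.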

[3] = NCI Yeast Anticancer Drug Screen. Data for the mlh1 rad18 strain (AID 175); details: S. cerevisiae mlh1 rad18 strain growth inhibition; at 50.0 µM; active compounds read high
Method in brief: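 Inhibition values reflect reduced growth of mutant yeast versus vehicle-treated controls following compound exposure; the mutations affect DNA damage repair.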

Measured: growth inhibition

CC(CN1CCCC1)C(O)(Cc1ccccc1)c1ccccc1 (stereo unspecified)
inactive: [1] -0.05% | [2] -2.7% | [3] -4.15%

Cc1ccc(N2CSC(=S)N(c3ccc(C)cc3)C2)cc1
inactive: [1] -10.4% | [2] -25.9% | [3] 46.6%

NC(=O)C(=O)N/N=C/c1ccc2c(c1)CCC2
inactive: [1] -2.45% | [2] -10.9% | [3] 8.3%

Nc1n[nH]c(=S)n1-c1ccc(Cl)cc1
inactive: [1] -14.3% | [2] -29.6% | [3] -13%

CCOC(=O)c1c(N)sc2c1CCN(Cc1ccccc1)C2
inactive: [1] 39.4% | [2] 17.8% | [3] 21.9%

Cc1ccccc1Nc1n[nH]c(=S)s1
inactive: [1] 46.1% | [2] 17.8% | [3] 33%

Cc1ccccc1CC1c2[nH]c3ccccc3c2CCN1C (stereo unspecified)
inactive: [1] -9.95% | [2] -50.5% | [3] -22.4%

Nc1ccc(Nc2nc3ccccc3s2)c(O)c1
inactive: [1] 22.6% | [2] 2.15% | [3] 24.6%

Cc1n[nH]c(=O)n(/N=C\c2c[nH]c3ccccc23)c1=O
inactive: [1] 0.2% | [2] -4.55% | [3] -1.55%

COc1ccc(N=c2ssc(SC)c2-c2ccccc2)cc1
inactive: [1] 15.4% | [2] -11.4% | [3] -0.8%

N/C(Cc1ccc(N)cc1)=N\O
inactive: [1] -17.4% | [2] -13.6% | [3] -13.8%

CCOC(=O)C1CCC(C(=O)OCC)N1c1ccc(C=O)cc1 (stereo unspecified)
inactive: [1] 16.1% | [2] -18.1% | [3] -3.45%
